Bioassay records deposited in PubChem by several laboratories.
SMARCA2 activ = activators of SMARCA2 function | MG213 cells, MMTV-luciferase reporter, dexamethasone, overnight | activation, % at 9.1 µM | 370,000 tested, 1% active; in the data active = activation above about 7.8%
Wnt bcat act = Wnt/beta-catenin pathway activation; 300,000 tested, 1.2% active; Wnt/beta-catenin reporter cell assay, activator, plate reader; activation, % at 9.35 µM; in the data active = activation above about 30%, passing the limit was not always enough; inconclusive = no clear call, values can overlap the other calls
HSF1 inh = HSF1 inhibition; NIH3T3-HGL HSE-luciferase, MG132-induced, luminescence 8 h; stronger effect = lower value; activity change, negative = inhibition, % at 7.5 µM (by protocol); 300,000 tested, 0.77% active; AID 2098;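 active = more than half of replicate wells show activity change below -50%, luminescence cut by over half; inconclusive = some wells, but at most half, below -50%; inactive = no replicate well below -50%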;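 also: luciferase reports HSF-1 transcriptional activity via heat shock element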
MITF act = MITF TRPM1 promoter activation in melanoma cells; 300,000 tested, 0.75% active; activation, % at 12.5 µM; SK-MEL-5 TRPM1-promoter luciferase, 24 h; % of positive control, neutral wells = 0;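 active = mean activation of at least 80% with every replicate also reaching 80%; inconclusive = mean reaches 80% but some replicate falls short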
esBAF inh = inhibitors of esBAF chromatin remodeling in mouse ES cells. AID 602393. Bmi1-luciferase knock-in reporter, 24 h; 100% = twice the neutral-well signal. reporter increase, % at 12.5 µM. 350,000 tested, 2% active; in the data active = activation above about 40%; inconclusive = no clear call, values can overlap the other calls;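 also: a rise in the Bmi1 reporter signal indicates esBAF inhibition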
HSF-1 act = increases HSF-1 driven luciferase reporter signal; NIH3T3-HGL HSF-1 luciferase reporter, MG132, 8 h; 100% = twice DMSO control signal; activation, % at 9 µM; 300,000 tested, 1.7% active;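 active = mean replicate activation of at least 50% with a set share of replicates each reaching 50%; inconclusive = only one of those two conditions met; inactive = mean below 50% and too few replicates reaching it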
Of the large screens only hits and unclear results are named; the others gave an inactive call. The list is not random: actives were taken first. Their share in the collection is about 4.3%.

Cn1c(N)c(C(=O)Nc2ccccc2)c(=O)[nH]c1=O	none (no result: MITF act, esBAF inh)
C[C@H](CO)N1C[C@H](C)[C@H](CN(C)C(=O)Nc2ccc(F)cc2)Oc2ccc(NC(=O)Cn3cnnn3)cc2CC1=O	none (no result: SMARCA2 activ, Wnt bcat act, HSF1 inh, MITF act, HSF-1 act)
CCC(=O)Nc1nnc(/C=C/c2ccccc2)s1	esBAF inh 60.7
Cc1ccc(S(=O)c2snnc2C)cc1 (centres undefined)	none
C[C@H](CO)N1C[C@H](C)[C@H](CN(C)Cc2ccccc2)OCCCC[C@H](C)Oc2ccc(NC(=O)Nc3cccc4ccccc34)cc2C1=O	none (no result: SMARCA2 activ, Wnt bcat act, HSF1 inh, MITF act, HSF-1 act)
Cc1ccc(S(=O)(=O)N(C)C[C@@H]2Oc3ccc(NC(=O)NC4CCCCC4)cc3C(=O)N([C@H](C)CO)C[C@@H]2C)cc1	none (no result: SMARCA2 activ, Wnt bcat act, HSF1 inh, MITF act, HSF-1 act)
Cc1ccc(S(=O)(=O)Nc2ccc3c(c2)C(=O)N([C@@H](C)CO)C[C@H](C)[C@H](CN(C)S(=O)(=O)c2cn(C)cn2)O3)cc1	none (no result: SMARCA2 activ, Wnt bcat act, HSF1 inh, MITF act, HSF-1 act)
CC(=O)C1=C(O)C(=O)N(c2ccc(S(N)(=O)=O)cc2)C1c1cccc([N+](=O)[O-])c1 (centres undefined)	none
C[C@H](CO)N1C[C@H](C)[C@H](CN(C)S(=O)(=O)c2ccccc2)Oc2ncc(C#CCN(C)C)cc2C1=O	none (no result: SMARCA2 activ, Wnt bcat act, HSF1 inh, MITF act, HSF-1 act)
CC(=O)N(C)c1cc([N+](=O)[O-])ccc1OCc1ccccc1	none (no result: HSF1 inh, HSF-1 act)
OCc1ccccc1OCCCOc1cccc2cccnc12	esBAF inh 44
Cc1ccccc1CN1CCN(C(=O)c2ccc(F)cc2)CC1	HSF1 inh -63 (no result: MITF act)
CCCNC(=O)C[C@@H]1CC[C@H]2[C@H](COc3ccc(NC(=O)c4cccc(C(F)(F)F)c4)cc3C(=O)N2C)O1	none (no result: SMARCA2 activ, Wnt bcat act, HSF1 inh, MITF act, HSF-1 act)
O=C(Nc1ccc2ccccc2c1)c1cccc([N+](=O)[O-])c1	MITF act 98, esBAF inh 86
O=C(Cc1coc2ccc3ccccc3c12)NCc1ccccc1	none
C/C=C/c1ccc2c(c1)O[C@@H](CN(C)C(=O)c1cccc(F)c1)[C@@H](C)CN([C@H](C)CO)S2(=O)=O	none (no result: SMARCA2 activ, Wnt bcat act, HSF1 inh, MITF act, HSF-1 act)
COc1ccc(NC(=O)c2cccc(OS(=O)(=O)N(C)C)c2)cc1	Wnt bcat act 54.7, HSF-1 act 54.5
COc1cccc(-c2ccc3nccn3c2)c1	esBAF inh 49.4 (no result: HSF1 inh, MITF act, HSF-1 act)
C(=C/c1ccnc2nc(SC/C=C/c3ccccc3)nn12)/c1ccccc1	HSF-1 act 101 (no result: MITF act)
O=C1c2ccccc2C(=O)C1c1nccc2ccccc12	HSF1 inh inconclusive (no result: Wnt bcat act)
CCC(C)NC(=O)C1CCC(CNS(=O)(=O)c2ccc3c(c2)CC(C)N3C(=O)C2CC2)CC1 (centres undefined)	none
COc1cc2ccccc2cc1C(=O)Nc1ccc(Cl)cn1	esBAF inh 67
[O-]/[N+](=C\c1ccccc1)c1ccc(Br)cc1	Wnt bcat act 32, esBAF inh 75 (no result: HSF1 inh, HSF-1 act)
O=C(NCc1ccccc1)c1cc(-c2ccco2)on1	esBAF inh 42.4
O=C(c1cc2ccccc2[nH]1)N1CCOCC1	Wnt bcat act 36 (no result: esBAF inh)
O=C(O)c1cccc(N2C(=O)/C(=C/c3ccc([N+](=O)[O-])cc3)C=C2c2ccccc2)c1	HSF1 inh -71.7 (no result: Wnt bcat act)
O=C(NC1CCCC1)C(c1ccncc1)N(Cc1ccccc1)C(=O)c1ccc(-c2ccccc2)[nH]1 (centres undefined)	HSF-1 act 73 (no result: Wnt bcat act, esBAF inh)
CCCOC1CCCN(C(=O)CCc2nnc(Cc3cccc(C)c3)o2)C1 (centres undefined)	HSF-1 act 63 (no result: esBAF inh)
C[C@@H]1CCCCO[C@@H](CN(C)S(=O)(=O)c2cccs2)[C@H](C)CN([C@H](C)CO)C(=O)c2cc(NS(=O)(=O)c3ccc(F)cc3)ccc2O1	none (no result: SMARCA2 activ, Wnt bcat act, HSF1 inh, MITF act, HSF-1 act)
Nc1cc([N+](=O)[O-])ccc1OCc1ccccc1	Wnt bcat act 48 (no result: HSF1 inh, esBAF inh, HSF-1 act)
Nc1ccc(O)c(-c2nc3ccccc3s2)c1	none
C/C=C/c1ccc([C@@H]2[C@@H](CO)N(C(C)=O)[C@H]2CN(CC)C(=O)CC)cc1	none (no result: SMARCA2 activ, Wnt bcat act, HSF1 inh, MITF act, HSF-1 act)
Cc1ccc2nc(NC(=O)CS(=O)(=O)Cc3ccccc3)sc2c1	Wnt bcat act 40.1
COc1ccc(NC(=O)c2c(F)c(F)c(F)c(F)c2F)cc1Cl	none (no result: Wnt bcat act)
CCc1ccc(O)c(-c2cc(C(=O)Nc3cccnc3)[nH]n2)c1	Wnt bcat act inconclusive, MITF act 109, esBAF inh 56
Cc1cc(N=Nc2ccc(Cl)cc2)cc(CN2CCCC2)c1O	HSF1 inh -60.5
Cc1ccc2c(C)c(C(=O)Nc3ccc(S(N)(=O)=O)cc3)oc2c1C	Wnt bcat act 30.0
COc1ccccc1NC(=O)N(C)C[C@H]1Oc2ncc(Br)cc2C(=O)N([C@@H](C)CO)C[C@@H]1C	none (no result: SMARCA2 activ, Wnt bcat act, HSF1 inh, MITF act, HSF-1 act)
CC(=O)c1cccc(NC(=O)c2noc3c2CCc2ccccc2-3)c1	Wnt bcat act 32.9, MITF act inconclusive
